{
  "source": "PubChem BioAssay (EPA / NIEHS)",
  "note": "“And” between values parts separate entries of the source, which are not always exact repeats. Equal values may be shown once. More than one record can exist for a structure, and the calls need not agree. The source made the active and inactive calls. How the source made its calls: active means hit-call score of the fitted dose curve at least 0.9, where 1 is the maximum; inactive means score below 0.9.",
  "data": [
    {"read-out": "CD90, THY1 (gene 7070)", "test": "BSK_BF4T_CD90: BioMAP Diversity Plus: BF4T Assay for CD90 Biomarker Activity (AID 2284262)", "conditions": "primary human bronchial epithelial cells with fibroblasts", "in_short": "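Co-culture of human bronchial epithelial cells and dermal fibroblasts, 24 h compound exposure. Cell-surface CD90 measured by ELISA relative to DMSO; parallel SRB total-protein staining for cytotoxicity.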", "values": [
      {"smiles": "CC(C)(C)C(=O)CC(=O)C(F)(F)C(F)(F)C(F)(F)F", "outcome": "inactive"},
      {"smiles": "O=C(O)C(F)(F)C(F)(F)OC(F)(F)F", "outcome": "inactive"},
      {"smiles": "OCC(F)(F)C(F)(F)C(F)(F)C(F)(F)C(F)(F)C(F)(F)F", "outcome": "inactive"},
      {"smiles": "FC(F)(F)C(F)(F)C(F)(F)C(F)(F)C(F)(F)C(F)(F)C(F)(F)Br", "outcome": "inactive"},
      {"smiles": "C=C(C)C(=O)OCC(F)(F)C(F)(F)C(F)(F)F", "outcome": "inactive"},
      {"smiles": "OCC(F)(F)C(F)(F)C(F)(F)C(F)(F)C(F)(F)C(F)F", "outcome": "inactive"},
      {"smiles": "C=CC(F)(F)C(F)(F)C(F)(F)C(F)(F)C(F)(F)C(F)(F)C(F)(F)C(F)(F)F", "outcome": "inactive"},
      {"smiles": "Cc1ccc(S(=O)(=O)OCC(F)(F)C(F)(F)C(F)(F)C(F)(F)C(F)(F)C(F)F)cc1", "outcome": "inactive"},
      {"smiles": "N=C(N)C(F)(F)C(F)(F)C(F)(F)C(F)(F)C(F)(F)C(F)(F)C(F)(F)F", "outcome": "inactive"},
      {"smiles": "CCO[Si](CCC(F)(F)C(F)(F)C(F)(F)C(F)(F)C(F)(F)C(F)(F)F)(OCC)OCC", "outcome": "inactive"},
      {"smiles": "FC(F)(F)C(F)(F)CNCC(F)(F)C(F)(F)F", "outcome": "inactive"},
      {"smiles": "C=CC(=O)OCC(F)(F)C(F)(F)C(F)(F)C(F)(F)COC(=O)C=C", "outcome": "inactive"},
      {"smiles": "FC(F)(F)C(F)(F)C(F)(F)C(F)(F)C(F)(F)C(F)(F)CC1CO1", "note": "(centres undefined)", "outcome": "inactive"},
      {"smiles": "OCCCC(F)(F)C(F)(F)C(F)(F)F", "outcome": "inactive"},
      {"smiles": "O=C(Cl)C(F)(F)C(F)(F)C(F)(F)C(F)(F)C(F)(F)C(F)(F)C(F)(F)C(F)(F)F", "outcome": "inactive"},
      {"smiles": "O=C(O)C(F)(F)C(F)(F)C(F)(F)C(F)(F)C(F)(F)C(F)(F)C(F)(F)C(F)(F)Cl", "AC50": "30 µM (active)", "outcome": "inactive"},
      {"smiles": "FC(F)(F)C(F)(F)C(F)(F)C(F)(F)C(F)(F)CCI", "outcome": "inactive"},
      {"smiles": "O=C(O)C(F)(F)C(F)(F)C(F)(F)C(F)(F)C(F)(F)C(F)(F)C(F)(F)C(F)(F)C(F)(F)C(F)F", "AC50": "17.3 µM (active) and 1.67 µM (active)"},
      {"smiles": "O=P(O)(O)OCCC(F)(F)C(F)(F)C(F)(F)C(F)(F)C(F)(F)C(F)(F)F", "outcome": "inactive"},
      {"smiles": "FC(F)(Br)C(F)(F)C(F)(F)C(F)(F)C(F)(F)C(F)(F)Br", "outcome": "inactive"},
      {"smiles": "OCC(F)(F)C(F)(F)C(F)(F)F", "outcome": "inactive"},
      {"smiles": "O=C(O)C(F)(F)C(F)(F)C(F)(F)C(F)(F)C(F)(F)C(F)(F)C(F)(F)C(F)(F)C(F)(F)C(F)(F)C(F)(F)C(F)(F)F", "outcome": "inactive"},
      {"smiles": "O=S(=O)(OCC(F)F)C(F)(F)F", "outcome": "inactive"},
      {"smiles": "FC(F)(F)C(F)(F)C(F)(F)CI", "outcome": "inactive"},
      {"smiles": "FC(F)(I)C(F)(F)C(F)(F)C(F)(F)I", "outcome": "inactive"},
      {"smiles": "FC(F)(F)C(F)(F)C(F)(F)C(F)(F)C(F)(F)C(F)(F)C(F)(F)I", "outcome": "inactive"},
      {"smiles": "OCCCC(F)(F)C(F)(F)C(F)(F)C(F)(F)C(F)(F)C(F)(F)C(F)(F)F", "AC50": "30 µM (active) and 21.3 µM (active)"},
      {"smiles": "COC(=O)CCC(F)(F)C(F)(F)C(F)(F)C(F)(F)F", "outcome": "inactive"},
      {"smiles": "OCC(F)(F)C(F)(F)C(F)(F)C(F)F", "outcome": "inactive"},
      {"smiles": "FC1CC(F)(F)C(F)(F)C1(F)F", "note": "(centres undefined)", "outcome": "inactive"},
      {"smiles": "O=C(O)C(F)(F)C(F)(F)C(F)(F)C(F)(F)F", "outcome": "inactive"},
      {"smiles": "O=S(=O)(O)C(F)(F)C(F)(F)C(F)(F)C(F)(F)C(F)(F)C(F)(F)C(F)(F)F", "outcome": "inactive"},
      {"smiles": "O=C(CC(=O)C(F)(F)C(F)(F)F)C(F)(F)F", "outcome": "inactive"}
    ]}
  ]
}
